The nature of assay [1]: Her2 expression decrease, cell viability multiplex – SKBR3 breast tumor cells, AlphaScreen, ATP viability, primary screen (AID 461;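 active = Her2 level under about 52% in both replicate screens, with viability over 70% of control, limit read from the data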;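 as to Her2 level: lower value means less Her2 protein in the cells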;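 as to viability: percent of carrier control wells set as 100% viability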). The conditions noted are these: SKBR3 Her2 protein level, 18-24 h, measured here: SKBR3 viability, ATP luminescence, at 10 µM. For orientation: Bead proximity is the source of the signal in Alpha formats.
Assay [2] addresses Receptor tyrosine-protein kinase erbB-2 (Homo sapiens) (UniProt P04626). Described as above. The conditions noted are these: 18-24 h, at 10 µM, stronger effect = lower value.
The nature of assay [3]: reduced viability of SK-BR-3 breast cancer cells – cell-based, 24 h, human, pilot screen (AID 572;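 active = viability at or below 10% of carrier control in both of two separate runs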;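 also: compound exposure lasted between 18 and 24 h rather than exactly 24 h; 100% = carrier-treated control wells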). The conditions noted are these: SK-BR-3 viability, CellTiter-Glo luminescence, at 10 µM, stronger effect = lower value.
Assay [4] can be described thus: H69AR cell proliferation blockers – human, duplicate replicates, primary screen (AID 580;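 active = viability at or under a set limit in both replicates, limit being median viability minus 3 SD, cut at about 48% in these data, passing the limit was not always enough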;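 also: 100% = mean luminescence of untreated wells and 0% = no signal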). The following applies: H69AR lung tumor cells viability, ATP luminescence, 72 h; at 10 µM; stronger effect = lower value.
Assay [5] is described as follows: MRP1 drug-resistance reversers in H69AR cells – cell-based, doxorubicin co-treatment, pilot screen (AID 601;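 active = viability loss from added drug above about 55%, and viability with drug at most 40%, in both replicates, limit read from the data, passing the limit was not always enough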). The conditions noted are these: CellTiter-Glo, 72 h, at 10 µM; for differential viability (reversal): stronger effect = higher value. (In general: ATP-based viability assays read luminescence as a measure of living cells.)
The nature of assay [6]: yeast transport mutant growth inhibition pilot in 384-well plates, post-Golgi transport modulator project (AID 636; in the data active = inhibition above about 31%). The following applies: absorbance 615 nm, about 18 h, stronger effect = higher value.
Assay [7] can be described thus: growth suppression of yeast trafficking mutant, preliminary HTS, modulators of trafficking downstream of Golgi apparatus project, 1536-format plate, OD 615 nm (AID 637). The following applies: yeast transport mutant growth, absorbance 615 nm, 18 h; stronger effect = higher value.
Assay [8] in a line: S. cerevisiae growth inhibition in permissive medium (OD615), pilot counter-assay for S. cerevisiae lifespan shortening project, permissive growth control (AID 705;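 active = growth inhibition above 25% in both replicates, a cutoff set 3 SD above the mean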). The following applies: OD615, 24 h, at 10 µM, stronger effect = higher value.
Assay [9] in a line: S. cerevisiae growth inhibition in restrictive medium, OD615, pilot screen, restrictive growth control, yeast lifespan reduction project (AID 706;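 active = growth inhibition above a set limit, 3 SD over mean compound inhibition, in both replicates, cut at about 43% in these data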;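 also: modified DeaD lifespan yeast strain shifted to restrictive glucose medium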). The conditions noted are these: OD615, 48 h, at 10 µM, stronger effect = higher value.
Assay [10] is described as follows: doxorubicin toxicity protection in MRP-1 cells – H69AR cells, CellTiter-Glo, duplicate, MRP-1 activator project, pilot screen (AID 807;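 active = viability increase at or above a cutoff of the median across tested compounds plus 3 SD, cut at about 8.5% in these data, passing the limit was not always enough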;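 also: compound pretreatment 18-22 h then 72 h combined with doxorubicin; 0% = doxorubicin alone and 100% = vehicle without doxorubicin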). The following applies: H69AR viability with doxorubicin, CellTiter-Glo luminescence; at 10 µM; stronger effect = higher value.
The nature of assay [11]: viability of HCT116 without oncogenic beta-catenin – human colon tumor cells, pilot screen (AID 823;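 active = cell viability at or below a set limit in both duplicate runs, the limit being the all-compound median minus 4 SD, cut at about 23% in these data, passing the limit was not always enough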;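 also: 0% = wells killed by 20 µM Hyamine and 100% = untreated DMSO cell wells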). The following applies: HCT116 beta-catenin knockout viability, CellTiter-Glo, 60 h; at 10 µM; stronger effect = lower value.
Assay [12] can be described thus: viability of PTEN-null HCT116 cells – cell-based, HCT116 clonal line, CellTiter-Glo, pilot screen (AID 824;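 active = viability at or below 27.92% in each of two runs, the all-compound median minus 4 SD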;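 also: 0% = 20 µM Hyamine control and 100% = vehicle cell control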). The conditions noted are these: HCT116 PTEN-deleted viability, 60 h, at 10 µM, stronger effect = lower value.
Assay [13] is described as follows: RAM pathway blockade in budding yeast – dse1pr::URA3 reporter, 5-FOA selection, pilot screen (AID 869;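 active = inhibition over a set limit, the all-compound mean plus 3 SD, in both replicate runs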;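 also: 0% = DMSO wells with no growth and 100% = 10 µM 1-NA-PP1 with full growth; RAM network block rescues cells from 5-FOA so hits raise OD615 growth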). The following applies: S. cerevisiae dse1pr::URA3 5-FOA growth, OD615, 2 d; at 10 µM; stronger effect = higher value; strain carries analog-sensitive mutant Cbk1 kinase.
Assay [14] is described as follows: RAM signaling pathway blockade in yeast – S. cerevisiae, Pdr1DBD-CYC8 efflux-inhibited sensitized strain, primary screen (AID 1298;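 active = RAM network inhibition above 8.4% in each of two replicates, 3 SD over the compound average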;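 also: 0% = DMSO untreated cells without growth and 100% = 10 µM 1-NA-PP1 full growth; higher means more yeast growth rescued from 5-FOA killing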). The conditions noted are these: S. cerevisiae cbk1-as DSE1-URA3 strain, 5-FOA growth OD615, 2 d; at 50 µM; stronger effect = higher value.
Assay [15] is described as follows: HUVEC growth inhibition – cell-based, human, primary screen (AID 575;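 active = viability at or below 30% in both replicate assays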;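 also: 100% = median of untreated cell wells with 0.1% DMSO on each plate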). The conditions noted are these: HUVEC proliferation, CellTiter-Glo luminescence, 72 h; at 10 µM; stronger effect = lower value.
Where [16] appears, read: H69AR cells + 2 uM doxorubicin, measured here: viability with 2 uM doxorubicin, stronger effect = lower value.
The mark [17] stands for this setting: H69AR cells, compound alone cytotoxicity.

Results filed as inconclusive are left out. Active and inactive are the calls of the source. Rule as the data show it, unless noted: active = inhibition above about 30%; inactive = the rest.

Broadly, the viability is a read-out of living cells in per cent, often relative to untreated cells. The term inhibition denotes the change of the read-out against control, counted positive when it falls.

Chain of Receptor tyrosine-protein kinase erbB-2 (Homo sapiens) (P04626 whole entry, looked up): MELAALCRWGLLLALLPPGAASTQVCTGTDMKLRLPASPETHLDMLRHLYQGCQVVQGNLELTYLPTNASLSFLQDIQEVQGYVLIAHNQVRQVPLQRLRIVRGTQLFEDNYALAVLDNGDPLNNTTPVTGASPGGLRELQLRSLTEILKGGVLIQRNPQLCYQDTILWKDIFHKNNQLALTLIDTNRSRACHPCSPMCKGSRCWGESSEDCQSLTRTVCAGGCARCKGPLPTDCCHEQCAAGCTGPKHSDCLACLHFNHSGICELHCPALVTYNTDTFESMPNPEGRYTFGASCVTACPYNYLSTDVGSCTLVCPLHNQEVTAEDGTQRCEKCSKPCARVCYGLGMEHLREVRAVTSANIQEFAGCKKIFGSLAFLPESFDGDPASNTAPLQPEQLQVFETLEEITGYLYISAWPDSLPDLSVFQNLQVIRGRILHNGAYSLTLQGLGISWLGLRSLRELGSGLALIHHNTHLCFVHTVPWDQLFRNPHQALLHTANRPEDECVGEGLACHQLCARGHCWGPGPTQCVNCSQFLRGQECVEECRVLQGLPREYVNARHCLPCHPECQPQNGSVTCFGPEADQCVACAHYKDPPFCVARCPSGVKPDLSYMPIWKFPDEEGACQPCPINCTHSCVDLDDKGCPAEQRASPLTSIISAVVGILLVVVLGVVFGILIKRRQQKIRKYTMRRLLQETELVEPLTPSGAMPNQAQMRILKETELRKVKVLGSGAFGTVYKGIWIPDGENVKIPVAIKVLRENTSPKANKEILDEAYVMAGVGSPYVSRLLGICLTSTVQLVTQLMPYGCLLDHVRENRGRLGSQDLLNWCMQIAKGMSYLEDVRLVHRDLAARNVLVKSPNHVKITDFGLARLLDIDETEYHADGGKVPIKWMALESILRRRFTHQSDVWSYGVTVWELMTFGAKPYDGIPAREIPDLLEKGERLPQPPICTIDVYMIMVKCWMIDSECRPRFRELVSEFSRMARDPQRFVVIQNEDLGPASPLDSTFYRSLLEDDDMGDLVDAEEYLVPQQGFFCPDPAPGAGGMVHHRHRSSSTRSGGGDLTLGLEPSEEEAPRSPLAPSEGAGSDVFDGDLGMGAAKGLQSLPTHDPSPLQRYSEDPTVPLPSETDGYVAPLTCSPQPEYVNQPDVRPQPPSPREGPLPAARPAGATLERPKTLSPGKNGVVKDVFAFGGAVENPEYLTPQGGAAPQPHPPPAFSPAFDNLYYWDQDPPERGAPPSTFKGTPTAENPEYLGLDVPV

On to `C/C=C/CSc1nc2c(c(=O)[nH]c(=O)n2C)n1Cc1ccc(C)cc1`, for which the viability is 102% in [1]; 102% (inactive) in assay [3]; 35.5% (active) in assay [4]; 58.2% in assay [5] (setting [16]); 35.5% in assay [5] (setting [17]); 84.4% (inactive) in assay [11]. In assay [12], the viability was 69.3% (inactive). In addition, in assay [2], the Her2 level is 98.5% (inactive). In [5] (H69AR cells + 2 uM doxorubicin), the differential viability (reversal) was -22.7% (inactive). The values for the inhibition in [6], in assay [7] and in assay [13] were -1.6% (inactive), -0.49% (inactive) and 1.98% (inactive), respectively. Besides, the growth inhibition in assay [8] was 0.005% (inactive); in [9], 1.29% (inactive). Also, the viability increase in assay [10] is -4.39% (inactive). The RAM network inhibition in assay [14] was 2.77% (inactive).
With `COc1ccc(NC(=O)CC2CCCCC2)cc1OC`, the viability in [3] was 96% (inactive); in [15] it was 94.6% (inactive); in assay [4], 103% (inactive); in assay [5] (setting [16]), 90.2%; in assay [5] (setting [17]) it was 103%; in assay [11], 96.3% (inactive). Also, in assay [12], the viability was 93.4% (inactive). The differential viability (reversal) in assay [5] (H69AR cells + 2 uM doxorubicin) was 12.8% (inactive). Further, the inhibition is -6% (inactive) in assay [6], -1.09% (inactive) in assay [7] and 2.6% (inactive) in [13]. Besides, the growth inhibition in assay [8] is -9.11% (inactive); in assay [9] it was -10.4% (inactive). Also, in assay [10], the viability increase is -0.97% (inactive). In addition, in assay [14], the RAM network inhibition was 6.64% (inactive).
Turning to `COc1cc(C(=O)NCCc2ccc3c(c2)OCCO3)ccc1OCC(=O)N1CCOCC1`, the viability in assay [3] was 100% (inactive); in assay [15], 112% (inactive); in assay [4], 93.3% (inactive); in [5] (setting [16]), 92%; in assay [5] (setting [17]), 93.3%; in assay [11], 97.6% (inactive). In addition, the viability in [12] was 96.3% (inactive). Moreover, in assay [5] (H69AR cells + 2 uM doxorubicin), the differential viability (reversal) was 1.3% (inactive). The inhibition in [6] is -5.95% (inactive); in [7], -6.55% (inactive); in [13] it was 1.68% (inactive). For the same compound, the growth inhibition in assay [8] was -14.7% (inactive); in [9], -16% (inactive). Moreover, the viability increase in [10] was -2.17% (inactive). Moreover, in assay [14], the RAM network inhibition was 1.5% (inactive).
Regarding `COc1ccc(C2C(C(=O)Nc3cccnc3)=C(C)Nc3nc(-c4cccs4)nn32)cc1OC` (centres undefined), the viability in assay [1] is 59%; in assay [15], 90.5% (inactive); in [4], 87.8% (inactive); in [5] (setting [16]) it was 75.7%; in [5] (setting [17]) it was 87.8%; in [11], 106% (inactive). For the same compound, the viability in assay [12] was 95.6% (inactive). Further, the Her2 level in assay [2] is 94.5% (inactive). For the same compound, the differential viability (reversal) in assay [5] (H69AR cells + 2 uM doxorubicin) was 12.1% (inactive). Also, the inhibition is 1.2% (inactive) in [6], -6.17% (inactive) in assay [7] and -0.09% (inactive) in assay [13]. Further, the growth inhibition in [8] is -9.82% (inactive); in assay [9], -8.04% (inactive). In assay [10], the viability increase was -1.12% (inactive). In addition, the RAM network inhibition in assay [14] was -1.11% (inactive).
With `O=C(COc1ccc(F)cc1)Nc1ccc(-n2cnnn2)cc1`, the viability in assay [3] is 103% (inactive); in [15], 107% (inactive); in assay [4], 93.1% (inactive); in [5] (setting [16]), 81.1%; in assay [5] (setting [17]), 93.1%; in [11], 102% (inactive). Also, the viability in [12] was 100% (inactive). Further, the differential viability (reversal) in [5] (H69AR cells + 2 uM doxorubicin) was 12% (inactive). Also, the inhibition in assay [6] is -4% (inactive); in [7] it was -1.27% (inactive); in [13] it was 0.61% (inactive). In addition, the growth inhibition is 2.42% (inactive) in assay [8] and 2.31% (inactive) in [9]. For the same compound, the viability increase in assay [10] is 3.62% (inactive). For the same compound, in [14], the RAM network inhibition was 0.57% (inactive).
With `COc1ccccc1S(=O)(=O)Cc1ccc(C(=O)NCCN2CCCCCC2)o1`, the viability in assay [1] was 71%; in assay [15] it was 97.5% (inactive); in assay [4] it was 102% (inactive); in assay [5] (setting [16]) it was 90%; in assay [5] (setting [17]), 102%; in assay [11], 104% (inactive). For the same compound, the viability in assay [12] was 104% (inactive). The Her2 level in assay [2] was 102% (inactive). For the same compound, the differential viability (reversal) in [5] (H69AR cells + 2 uM doxorubicin) was 11.8% (inactive). In addition, the figures for the inhibition in assay [6], in assay [7] and in [13] were -0.9% (inactive), -1.33% (inactive) and 1.38% (inactive), respectively. In addition, the growth inhibition in [8] is 2.4% (inactive); in assay [9], -14.5% (inactive). The viability increase in [10] is -2.82% (inactive). For the same compound, the RAM network inhibition in assay [14] was 7.66% (inactive).
Regarding `Cn1c(CSc2nc3ccccc3s2)nnc1SCC(=O)NCCN1CCOCC1`, the viability in assay [3] is 75% (inactive); in assay [15], 97.6% (inactive); in assay [4], 98.5% (inactive); in assay [5] (setting [16]) it was 102%; in assay [5] (setting [17]), 98.5%; in assay [11] it was 92.9% (inactive). Further, in assay [12], the viability is 86.7% (inactive). For the same compound, the differential viability (reversal) in assay [5] (H69AR cells + 2 uM doxorubicin) was -3.51% (inactive). In addition, the inhibition in assay [6] was 2.67% (inactive); in assay [7], 10% (inactive); in assay [13], 0.27% (inactive). For the same compound, the growth inhibition in assay [8] is 7.95% (inactive); in assay [9], 32.4% (inactive). Also, the viability increase in assay [10] is -3.43% (inactive). For the same compound, the RAM network inhibition in [14] was 3.17% (inactive).
As for `Cc1ccccc1Cn1nc(C)c(NC(=O)c2noc3c2CCc2ccccc2-3)c1C`, the viability in [1] is 126%; in assay [3], 126% (inactive); in assay [4], 98.4% (inactive); in assay [5] (setting [16]), 84.4%; in [5] (setting [17]) it was 98.4%; in assay [11], 79.5% (inactive). For the same compound, in [12], the viability was 85.2% (inactive). Further, the Her2 level in assay [2] is 61% (inactive). For the same compound, the differential viability (reversal) in assay [5] (H69AR cells + 2 uM doxorubicin) is 14% (inactive). For the same compound, the inhibition was 5.77% (inactive) in assay [6], -2.17% (inactive) in assay [7] and 1.23% (inactive) in assay [13]. Also, the growth inhibition in assay [8] is -6.68% (inactive); in [9], 1.82% (inactive). The viability increase in [10] was 10.6% (active). Moreover, the RAM network inhibition in [14] was 6.54% (inactive).
In the case of `O=C(c1ccco1)c1nnn(Cc2ccccc2)c1-c1ccccc1`, the viability in assay [3] was 107% (inactive); in assay [15], 102% (inactive); in [4] it was 85.1% (inactive); in assay [5] (setting [16]), 81.7%; in assay [5] (setting [17]), 85.1%; in assay [11] it was 93.5% (inactive). For the same compound, the viability in assay [12] is 99.1% (inactive). Also, in assay [5] (H69AR cells + 2 uM doxorubicin), the differential viability (reversal) is 3.42% (inactive). Besides, the inhibition in assay [6] is -2.93% (inactive); in assay [7], -4.73% (inactive); in [13], 2.21% (inactive). In addition, the growth inhibition was -6.81% (inactive) in [8] and -8.41% (inactive) in assay [9]. The viability increase in assay [10] is -2.38% (inactive). Besides, the RAM network inhibition in assay [14] is -0.25% (inactive).
As to `C#CCOC(=O)C1C2C=CC(C2)C1C(=O)O` (centres undefined), the viability in assay [3] was 86% (inactive); in assay [15] it was 109% (inactive); in assay [4] it was 93.6% (inactive); in assay [5] (setting [16]) it was 81.7%; in assay [5] (setting [17]), 93.6%; in assay [11] it was 103% (inactive). Besides, the viability in assay [12] was 96.8% (inactive). In addition, the differential viability (reversal) in assay [5] (H69AR cells + 2 uM doxorubicin) is 11.9% (inactive). Also, the inhibition was -6.27% (inactive) in assay [6], 1.45% (inactive) in assay [7] and -0.215% (inactive) in assay [13]. The growth inhibition was 2.87% (inactive) in assay [8] and -1.21% (inactive) in assay [9]. Moreover, in assay [10], the viability increase was 0.51% (inactive). For the same compound, the RAM network inhibition in assay [14] is 2.5% (inactive).

(Values after PubChem BioAssay.)
